Measurements as given in PMC7862700, “An all-to-all approach to the identification of sequence-specific readers for epigenetic DNA modifications on cytosine”.

What was measured:
Assay in all cases: DAPPL (digital affinity profiling via proximity ligation, sequencing); 10 mM Tris-HCl pH 7.5, 50 mM NaCl, 1 mM DTT, 4% glycerol, room temperature, 30 min; GST-TFs on glutathione beads, 16-mer random dsDNA library, 0.1% formaldehyde crosslink after washing; high values mean tight binding
Conditions in all cases: protein: recombinant; tags: N-terminal GST; dsDNA, one strand shown
[1] = biological target: T1, FLI1 (Homo sapiens, UniProt Q01543 1-452)
T1 sequence: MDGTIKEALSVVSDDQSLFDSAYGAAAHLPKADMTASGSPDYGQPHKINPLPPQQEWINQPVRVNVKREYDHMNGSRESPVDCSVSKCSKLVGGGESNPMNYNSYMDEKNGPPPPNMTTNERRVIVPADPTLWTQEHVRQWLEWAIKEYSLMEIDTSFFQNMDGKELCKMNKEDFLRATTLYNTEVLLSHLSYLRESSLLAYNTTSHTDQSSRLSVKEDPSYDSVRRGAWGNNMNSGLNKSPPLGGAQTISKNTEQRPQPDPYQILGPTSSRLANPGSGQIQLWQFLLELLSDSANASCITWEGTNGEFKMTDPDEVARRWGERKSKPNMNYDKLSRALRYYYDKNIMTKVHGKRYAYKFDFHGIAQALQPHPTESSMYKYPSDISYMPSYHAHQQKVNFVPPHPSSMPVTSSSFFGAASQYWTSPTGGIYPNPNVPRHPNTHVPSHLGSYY
In short: (§1)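 Binding signal is each hexamer's read frequency for a factor divided by its frequency in the tag-only sample. The factors were GST-fused human transcription factors from yeast, captured on glutathione beads, DNA-barcoded and pooled with that sample. Pools were incubated with 200 nmole of a random double-stranded 16-mer DNA library in Tris/NaCl/DTT/glycerol buffer at room temperature for 30 min, then washed, crosslinked with 0.1% formaldehyde, proximity-ligated with BsaI/T4 ligase (1 h, 37 °C), PCR-amplified and sequenced on an Illumina NextSeq500.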

[2] = biological target: T2, ELK1 (Homo sapiens, UniProt P19419 1-428)
T2 sequence: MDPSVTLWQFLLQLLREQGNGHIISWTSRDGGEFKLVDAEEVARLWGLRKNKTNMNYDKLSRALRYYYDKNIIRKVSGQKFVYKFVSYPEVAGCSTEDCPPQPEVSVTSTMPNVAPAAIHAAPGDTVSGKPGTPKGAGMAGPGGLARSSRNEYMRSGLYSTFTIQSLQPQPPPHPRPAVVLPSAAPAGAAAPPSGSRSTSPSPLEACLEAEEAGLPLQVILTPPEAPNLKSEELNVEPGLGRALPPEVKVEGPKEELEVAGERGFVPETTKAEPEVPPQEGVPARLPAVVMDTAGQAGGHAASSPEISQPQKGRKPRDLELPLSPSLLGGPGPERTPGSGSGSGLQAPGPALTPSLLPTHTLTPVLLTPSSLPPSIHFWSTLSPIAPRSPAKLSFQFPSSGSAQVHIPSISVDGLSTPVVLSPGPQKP
In short: as §1

[3] = biological target: T3, GABPA (Homo sapiens, UniProt Q06546 1-454)
T3 sequence: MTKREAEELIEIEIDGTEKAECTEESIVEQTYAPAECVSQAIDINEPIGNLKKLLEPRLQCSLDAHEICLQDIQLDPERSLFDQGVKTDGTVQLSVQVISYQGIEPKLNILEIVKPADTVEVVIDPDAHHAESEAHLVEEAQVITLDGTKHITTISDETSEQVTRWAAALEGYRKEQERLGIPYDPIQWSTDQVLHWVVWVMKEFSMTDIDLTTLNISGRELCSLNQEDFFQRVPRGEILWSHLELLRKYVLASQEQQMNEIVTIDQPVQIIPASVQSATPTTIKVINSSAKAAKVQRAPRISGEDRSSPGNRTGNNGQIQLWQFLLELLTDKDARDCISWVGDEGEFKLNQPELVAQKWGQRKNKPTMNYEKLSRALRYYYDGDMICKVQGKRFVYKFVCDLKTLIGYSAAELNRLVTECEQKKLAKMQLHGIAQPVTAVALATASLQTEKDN
In short: as §1

[4] = biological target: T4, ERG (Homo sapiens, UniProt P11308 1-479)
T4 sequence: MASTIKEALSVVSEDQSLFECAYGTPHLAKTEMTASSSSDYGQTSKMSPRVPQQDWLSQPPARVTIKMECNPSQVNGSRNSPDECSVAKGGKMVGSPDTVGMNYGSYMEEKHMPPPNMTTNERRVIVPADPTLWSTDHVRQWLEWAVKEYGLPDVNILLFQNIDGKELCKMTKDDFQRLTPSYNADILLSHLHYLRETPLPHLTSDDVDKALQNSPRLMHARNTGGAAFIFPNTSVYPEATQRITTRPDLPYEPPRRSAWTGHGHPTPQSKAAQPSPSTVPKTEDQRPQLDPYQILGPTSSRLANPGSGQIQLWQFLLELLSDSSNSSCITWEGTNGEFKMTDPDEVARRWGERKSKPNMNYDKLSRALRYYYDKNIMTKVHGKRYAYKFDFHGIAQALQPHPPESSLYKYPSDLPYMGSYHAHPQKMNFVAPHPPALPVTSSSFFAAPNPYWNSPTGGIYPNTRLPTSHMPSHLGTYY
In short: as §1

[5] = biological target: ELF1 (Homo sapiens, UniProt P32519 1-619)
Chain of ELF1 (P32519 whole entry): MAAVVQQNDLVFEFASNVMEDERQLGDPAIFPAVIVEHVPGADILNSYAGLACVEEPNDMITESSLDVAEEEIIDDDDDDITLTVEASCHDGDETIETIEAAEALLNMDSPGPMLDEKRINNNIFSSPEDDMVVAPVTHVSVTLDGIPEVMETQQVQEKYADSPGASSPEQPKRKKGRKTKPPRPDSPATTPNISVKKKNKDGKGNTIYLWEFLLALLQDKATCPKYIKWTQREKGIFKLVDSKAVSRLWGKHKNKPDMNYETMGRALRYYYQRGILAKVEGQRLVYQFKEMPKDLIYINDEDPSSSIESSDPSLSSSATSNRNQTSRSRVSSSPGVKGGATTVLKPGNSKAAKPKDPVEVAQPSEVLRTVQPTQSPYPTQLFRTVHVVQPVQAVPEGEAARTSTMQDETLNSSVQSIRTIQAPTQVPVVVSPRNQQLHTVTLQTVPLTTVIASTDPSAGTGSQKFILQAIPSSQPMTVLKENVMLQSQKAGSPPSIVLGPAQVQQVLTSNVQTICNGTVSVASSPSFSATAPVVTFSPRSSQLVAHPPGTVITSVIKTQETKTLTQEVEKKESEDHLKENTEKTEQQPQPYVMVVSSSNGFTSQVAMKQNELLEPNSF
In short: as §1

[6] = biological target: T5, EHF (Homo sapiens, UniProt Q9NZC4 1-300)
T5 sequence: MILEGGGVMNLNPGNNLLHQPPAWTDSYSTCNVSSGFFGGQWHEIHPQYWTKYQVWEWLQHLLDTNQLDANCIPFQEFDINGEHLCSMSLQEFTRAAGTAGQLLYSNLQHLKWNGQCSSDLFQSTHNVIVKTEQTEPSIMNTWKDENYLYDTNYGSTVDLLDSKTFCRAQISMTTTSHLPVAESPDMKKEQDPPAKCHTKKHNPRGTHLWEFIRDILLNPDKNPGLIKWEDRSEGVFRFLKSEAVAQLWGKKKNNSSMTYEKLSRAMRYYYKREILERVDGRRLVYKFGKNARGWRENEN
In short: as §1

[7] = biological target: SPI1 (Homo sapiens, UniProt P17947 1-270)
In short: as §1

[8] = biological target: SPIB (Homo sapiens, UniProt Q01892 1-262)
Chain of SPIB (Q01892 whole entry): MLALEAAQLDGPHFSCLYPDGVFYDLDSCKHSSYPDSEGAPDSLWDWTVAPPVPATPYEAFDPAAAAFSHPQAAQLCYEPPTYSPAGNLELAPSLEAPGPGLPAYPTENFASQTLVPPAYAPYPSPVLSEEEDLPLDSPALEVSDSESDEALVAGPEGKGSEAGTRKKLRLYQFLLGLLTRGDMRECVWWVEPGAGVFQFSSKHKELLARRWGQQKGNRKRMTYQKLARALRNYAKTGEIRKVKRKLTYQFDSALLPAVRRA
In short: as §1

[9] = biological target: T6, ELK3 (Homo sapiens, UniProt P41970 1-407)
T6 sequence: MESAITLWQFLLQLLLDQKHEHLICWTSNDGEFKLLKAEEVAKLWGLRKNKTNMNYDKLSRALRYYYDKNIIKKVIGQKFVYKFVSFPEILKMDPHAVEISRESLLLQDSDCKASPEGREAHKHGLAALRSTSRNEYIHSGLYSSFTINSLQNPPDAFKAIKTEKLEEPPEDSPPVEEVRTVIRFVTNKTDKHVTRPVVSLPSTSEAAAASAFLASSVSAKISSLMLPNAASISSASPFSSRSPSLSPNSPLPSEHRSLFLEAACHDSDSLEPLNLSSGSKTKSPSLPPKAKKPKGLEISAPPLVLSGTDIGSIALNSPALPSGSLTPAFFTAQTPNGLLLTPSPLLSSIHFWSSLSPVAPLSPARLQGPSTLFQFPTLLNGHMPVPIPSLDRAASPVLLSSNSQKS
In short: as §1

Row | Sequence | binding signal [1] | binding signal [2] | binding signal [3] | binding signal [4] | binding signal [5] | binding signal [6] | binding signal [7] | binding signal [8] | binding signal [9]
1 | TCCGAC | 1.42 fold enrichment (6-mer frequency, TF over GST control) | 1.47 fold enrichment (6-mer frequency, TF over GST control) | 1.32 fold enrichment (6-mer frequency, TF over GST control) | 1.46 fold enrichment (6-mer frequency, TF over GST control) | 1.42 fold enrichment (6-mer frequency, TF over GST control) | 1.46 fold enrichment (6-mer frequency, TF over GST control) | 1.37 fold enrichment (6-mer frequency, TF over GST control) | 1.46 fold enrichment (6-mer frequency, TF over GST control) | 1.56 fold enrichment (6-mer frequency, TF over GST control)
2 | TCCTAA | 1.63 fold enrichment (6-mer frequency, TF over GST control) | 1.34 fold enrichment (6-mer frequency, TF over GST control) | 1.41 fold enrichment (6-mer frequency, TF over GST control) | 1.58 fold enrichment (6-mer frequency, TF over GST control) | 1.49 fold enrichment (6-mer frequency, TF over GST control) | 1.27 fold enrichment (6-mer frequency, TF over GST control) | 1.43 fold enrichment (6-mer frequency, TF over GST control) | 1.49 fold enrichment (6-mer frequency, TF over GST control) | 1.43 fold enrichment (6-mer frequency, TF over GST control)
3 | ATTCGT | 1.24 fold enrichment (6-mer frequency, TF over GST control) | 1.24 fold enrichment (6-mer frequency, TF over GST control) | 1.05 fold enrichment (6-mer frequency, TF over GST control) | 1.15 fold enrichment (6-mer frequency, TF over GST control) | 1.17 fold enrichment (6-mer frequency, TF over GST control) | 1.08 fold enrichment (6-mer frequency, TF over GST control) | 1.11 fold enrichment (6-mer frequency, TF over GST control) | 1.27 fold enrichment (6-mer frequency, TF over GST control) | 1.08 fold enrichment (6-mer frequency, TF over GST control)
4 | TGTCTT | 1.29 fold enrichment (6-mer frequency, TF over GST control) | 1.2 fold enrichment (6-mer frequency, TF over GST control) | 1.38 fold enrichment (6-mer frequency, TF over GST control) | 1.34 fold enrichment (6-mer frequency, TF over GST control) | 1.35 fold enrichment (6-mer frequency, TF over GST control) | 1.31 fold enrichment (6-mer frequency, TF over GST control) | 1.2 fold enrichment (6-mer frequency, TF over GST control) | 1.26 fold enrichment (6-mer frequency, TF over GST control) | 1.38 fold enrichment (6-mer frequency, TF over GST control)
5 | TCATCC | 1.4 fold enrichment (6-mer frequency, TF over GST control) | 1.38 fold enrichment (6-mer frequency, TF over GST control) | 1.39 fold enrichment (6-mer frequency, TF over GST control) | 1.36 fold enrichment (6-mer frequency, TF over GST control) | 1.41 fold enrichment (6-mer frequency, TF over GST control) | 1.38 fold enrichment (6-mer frequency, TF over GST control) | 1.34 fold enrichment (6-mer frequency, TF over GST control) | 1.34 fold enrichment (6-mer frequency, TF over GST control) | 1.43 fold enrichment (6-mer frequency, TF over GST control)
6 | CATTTT | 1.24 fold enrichment (6-mer frequency, TF over GST control) | 1.04 fold enrichment (6-mer frequency, TF over GST control) | 1.23 fold enrichment (6-mer frequency, TF over GST control) | 1.14 fold enrichment (6-mer frequency, TF over GST control) | 1.18 fold enrichment (6-mer frequency, TF over GST control) | 1.16 fold enrichment (6-mer frequency, TF over GST control) | 1.39 fold enrichment (6-mer frequency, TF over GST control) | 1.23 fold enrichment (6-mer frequency, TF over GST control) | 1.15 fold enrichment (6-mer frequency, TF over GST control)
7 | GCCTTG | 1.34 fold enrichment (6-mer frequency, TF over GST control) | 1.27 fold enrichment (6-mer frequency, TF over GST control) | 1.33 fold enrichment (6-mer frequency, TF over GST control) | 1.26 fold enrichment (6-mer frequency, TF over GST control) | 1.29 fold enrichment (6-mer frequency, TF over GST control) | 1.24 fold enrichment (6-mer frequency, TF over GST control) | 1.25 fold enrichment (6-mer frequency, TF over GST control) | 1.23 fold enrichment (6-mer frequency, TF over GST control) | 1.18 fold enrichment (6-mer frequency, TF over GST control)
